In PubChem BioAssay AID1159580 (chemical genetic matrix, 2015):
Where “and” joins values, the source holds several entries; their conditions need not be identical. Equal entries are not always repeated. Out of some 5,500 compounds screened, about 2,000 (36%) were called active. Another 18% or so got no clear call; they are omitted. No stated cut-off is given here; in the data, active means normalized growth mostly below about 0.91 (no sharp cut-off); inconclusive means no clear call, values can overlap the other calls; inactive means mostly above about 0.92. The list shows a part of the results.

Experiment: chemical genetic growth profiling, strain panel (AID 1159580);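 further: tested at 20 µM; growth read once vehicle control cultures reached saturation at 30 °C; 1 = growth at the plate median or of vehicle wells; lower values mean less growth of the strain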
Settings: S. cerevisiae deletion strains, growth OD

Measured: normalized growth

CCCCOC(=O)c1ccccc1C(=O)OCCCC
inactive: locus YAL013W, strain DEP1, active compounds read low 0.988 | locus YAL021C, strain ccr4, active compounds read low 0.979 | locus YAL026C, strain drs2, active compounds read low 0.989 | locus YAL030W, strain snc1, active compounds read low 0.979 | locus YBL061C, strain skt5, active compounds read low 0.986 | locus YBR009C, strain hhf1, active compounds read low 0.968 | locus YBR021W, strain FUR4, active compounds read low 0.955 | locus YBR023C, strain chs3, active compounds read low 0.98 | locus YBR171W, strain sec66, active compounds read low 0.959 | locus YBR229C, strain ROT2, active compounds read low 0.981 | locus YBR231C, strain swc5, active compounds read low 0.983 | locus YBR279W, strain paf1, active compounds read low 0.994 | locus YCL011C, strain gbp2, active compounds read low 0.979 | locus YCL016C, strain dcc1, active compounds read low 0.985 | locus YCL029C, strain bik1, active compounds read low 0.976 | locus YCL061C, strain MRC1, active compounds read low 0.984 | locus YCL069W, strain vba3, active compounds read low 0.985 | locus YCR088W, strain abp1, active compounds read low 0.98 | locus YDL005C, strain med2, active compounds read low 0.97 | locus YDL035C, strain GPR1, active compounds read low 0.986 | locus YDL040C, strain nat1, active compounds read low 0.985 | locus YDL074C, strain BRE1, active compounds read low 0.984 | locus YDL101C, strain DUN1, active compounds read low 0.986 | locus YDL134C, strain PPH21, active compounds read low 0.988 | locus YDL185W, strain tfp1, active compounds read low 0.961 | locus YDL192W, strain arf1, active compounds read low 0.983 | locus YDR001C, strain nth1, active compounds read low 0.984 | locus YDR069C, strain doa4, active compounds read low 0.983 | locus YDR101C, strain arx1, active compounds read low 0.984 | locus YDR137W, strain rgp1, active compounds read low 0.905 | locus YDR150W, strain NUM1, active compounds read low 0.989 | locus YDR159W, strain sac3, active compounds read low 0.993 | locus YDR162C, strain NBP2, active compounds read low 0.976 | locus YDR195W, strain ref2 1.07 | locus YDR297W, strain sur2, active compounds read low 0.984 | locus YDR318W, strain mcm21, active compounds read low 0.979 | locus YDR334W, strain swr1, active compounds read low 0.991 | locus YDR335W, strain msn5, active compounds read low 0.992 | locus YDR388W, active compounds read low 0.961 | locus YDR392W, strain spt3, active compounds read low 0.941 | locus YDR502C, strain sam2, active compounds read low 0.977 | locus YEL003W, strain gim4, active compounds read low 0.987 | locus YEL037C, strain rad23, active compounds read low 0.992 | locus YEL061C, strain CIN8 (second series), active compounds read low 0.989 | locus YEL061C, strain CIN8, active compounds read low 0.992 | locus YER015W, strain faa2, active compounds read low 0.986 | locus YER016W, strain bim1, active compounds read low 0.986 | locus YER110C, active compounds read low 0.974 | locus YER111C, strain swi4, active compounds read low 0.999 | locus YER155C, strain BEM2 (second series), active compounds read low 0.968 | locus YER155C, strain BEM2, active compounds read low 0.98 | locus YER167W, strain BCK2, active compounds read low 0.981 | locus YFR010W, strain ubp6, active compounds read low 0.998 | locus YGL078C, strain dbp3, active compounds read low 0.982 | locus YGL086W, strain mad1, active compounds read low 0.98 | locus YGL167C, strain pmr1, active compounds read low 0.957 | locus YGL173C, strain kem1, active compounds read low 0.98 | locus YGL227W, strain vid30, active compounds read low 0.984 | locus YGL240W, strain doc1, active compounds read low 0.973 | locus YGL248W, strain PDE1, active compounds read low 0.976 | locus YGL253W, strain hxk2, active compounds read low 0.987 | locus YGR078C, strain PAC10, active compounds read low 0.981 | locus YGR135W, strain pre9, active compounds read low 0.988 | locus YGR229C, strain SMI1, active compounds read low 0.948 | locus YGR252W, strain gcn5, active compounds read low 0.992 | locus YHR013C, strain ard1, active compounds read low 1.03 | locus YHR027C, strain rpn1, active compounds read low 0.987 | locus YHR030C, strain SLT2, active compounds read low 0.969 | locus YHR079C, strain IRE1 (second series), active compounds read low 0.972 | locus YHR079C, strain IRE1, active compounds read low 0.962 | locus YHR094C, strain hxt1, active compounds read low 0.973 | locus YHR129C, strain ARP1, active compounds read low 0.996 | locus YHR142W, strain chs7, active compounds read low 0.944 | locus YHR200W, strain rpn10, active compounds read low 0.985 | locus YIL066C, strain RNR3, active compounds read low 0.972 | locus YIL073C, strain SPO22, active compounds read low 0.867 | locus YIL125W, strain kgd1, active compounds read low 0.988 | locus YIR030C, strain dcg1, active compounds read low 0.978 | locus YJL092W, strain hpr5, active compounds read low 0.98 | locus YJL095W, strain BCK1 (second series), active compounds read low 0.985 | locus YJL095W, strain BCK1, active compounds read low 0.979 and 0.96 | locus YJL115W, strain asf1, active compounds read low 0.988 | locus YJL129C, strain trk1, active compounds read low 0.886 | locus YJL134W, strain LCB3, active compounds read low 0.984 | locus YJL154C, strain vps35, active compounds read low 0.985 | locus YJL164C, strain tpk1, active compounds read low 0.961 | locus YJL166W, strain qcr8, active compounds read low 0.974 | locus YJL168C, strain set2, active compounds read low 0.985 | locus YJL187C, strain SWE1 (second series), active compounds read low 0.968 | locus YJL187C, strain SWE1, active compounds read low 0.983 | locus YJR043C, strain POL32, active compounds read low 0.982
